BoNT-F LC inh: blocks Botulinum neurotoxin F light chain protease | Multiplex microsphere protease cleavage assay, flow cytometry | inhibition, % at 10 µM | 360,000 compounds, 0.22% hits; in the data active = inhibition above about 35%, passing the limit was not always enough; inconclusive = no clear call, values can overlap the other calls; also: plate controls were buffer without enzyme for full effect and enzyme alone for no effect
BoNT A protease: inhibitors of Botulinum neurotoxin A light chain protease. multiplex microsphere protease substrate cleavage, flow cytometry. inhibition, % at 10 µM. 360,000 compounds, 0.17% hits. AID 588499; also: plate controls were buffer without enzyme for full effect and enzyme alone for no effect
CCHFV vOTU inh: CCHFV vOTU protease inhibition | Pep-AMC fluorescence | 370,000 compounds, 0.55% hits | inhibition, % at 11.5 µM | AID 651958; in the data active = inhibition above about 30%; also: 0% = vehicle wells with enzyme and 100% = no enzyme wells
Anthrax LF prot: blocks Bacillus anthracis lethal factor protease. P15917. multiplex microsphere protease cleavage assay, LF. inhibition, % at 10 µM. 360,000 compounds, 0.12% hits; also: plate controls were buffer without enzyme for full effect and enzyme alone for no effect
SARS 3CLpro inh: SARS-CoV 3CLpro protease inhibition; AID 1706; inhibition, % at 6 µM; recombinant SARS-CoV 3CLpro, quenched FRET peptide cleavage; 290,000 compounds, 0.14% hits; P0C6X7; in the data active = inhibition above about 12%
Bead autofluor: counter-screen for toxin protease inhibitors: compound fluorescence | compound autofluorescence counterscreen, microsphere flow cytometry; active compounds read high | fluorescence intensity (test concentration not listed) | 360,000 compounds, 3.1% hits; in the data active = fluorescence intensity above about 16000; inconclusive = no clear call, values can overlap the other calls
An asterisk follows results filed as active. An excerpt weighted towards active compounds, which were near 3.9% of everything screened. Rule as the data show it, unless noted: active = inhibition above about 30%; inconclusive = no clear call, values can overlap the other calls; inactive = below that.

For CCCCOC(=O)C1=C(C)Nc2ncnn2C1c1cccc(OC)c1OC (stereo not drawn) the results were BoNT-F LC inh 11, BoNT A protease 5, CCHFV vOTU inh 6, Anthrax LF prot -11, SARS 3CLpro inh -6 and Bead autofluor inconclusive.
COc1cc(Cl)ccc1OC1(C)CCN(Cc2ccc(-c3ccccn3)cc2)C1 (stereo not drawn) was read as BoNT-F LC inh -2, BoNT A protease 0, CCHFV vOTU inh 11, Anthrax LF prot -3 and Bead autofluor 2889.
`COc1ccc(CCNC(=O)Cn2c(=O)n(CCCC(=O)NCc3ccco3)c(=O)c3sccc32)cc1OC` gave BoNT-F LC inh -2, BoNT A protease -1, CCHFV vOTU inh -5, Anthrax LF prot -3, SARS 3CLpro inh -8 and Bead autofluor 5088.
CCOC(=O)N1CCN(C(=O)C[C@@H]2C[C@@]3(C(=O)OCC)CCC=C3N(Cc3ccccc3)C2=O)CC1 was read as BoNT-F LC inh 2, BoNT A protease 1, CCHFV vOTU inh -4, Anthrax LF prot 7 and Bead autofluor 5944.
`COc1cc(/C=C/C(=O)Oc2coc(CSc3ncccn3)cc2=O)cc(OC)c1OC` gave BoNT-F LC inh 0, BoNT A protease -2, CCHFV vOTU inh -2, Anthrax LF prot -1, SARS 3CLpro inh 2 and Bead autofluor 3801.
`O=C(COc1ccc(F)cc1F)N1CCCCCCC1` gave BoNT-F LC inh -10, BoNT A protease 0, CCHFV vOTU inh -12, Anthrax LF prot 10, SARS 3CLpro inh -2 and Bead autofluor 3613.
For COCCCNC(=O)c1oc(=O)c2ccccc2c1-c1ccc(C)cc1 the results were CCHFV vOTU inh -4.
Screening O=C(CSc1nnc2scc(-c3ccc(Cl)cc3)n12)NCc1ccco1 returned BoNT-F LC inh -10, BoNT A protease -7, CCHFV vOTU inh 3, Anthrax LF prot -5, SARS 3CLpro inh -3 and Bead autofluor 25480*.
`COc1cccc(Oc2nnnn2-c2ccccc2)c1` gave BoNT-F LC inh -6, BoNT A protease -1, CCHFV vOTU inh 12, Anthrax LF prot -11, SARS 3CLpro inh 4 and Bead autofluor 9159.
Screening CCc1cc2c(SCC(=O)O)ncnc2s1 returned BoNT-F LC inh -14, BoNT A protease inconclusive, CCHFV vOTU inh -14, Anthrax LF prot -2, SARS 3CLpro inh 2 and Bead autofluor 18901*.
For O=C(C(=O)N1CCN(C(=O)Cc2ccccc2)CC1)c1cccc(C(F)(F)F)c1 the results were CCHFV vOTU inh -6.
CC(C)(C(=O)c1ccccc1)/[N+]([O-])=C/c1ccc(Br)cc1 was read as BoNT-F LC inh 7, BoNT A protease 3, Anthrax LF prot -4, SARS 3CLpro inh 0 and Bead autofluor 22272*.
For CCOC(=O)C1=CN(CC2CCCCC2)CCC1=O the results were BoNT-F LC inh 0, BoNT A protease 0, CCHFV vOTU inh -2, Anthrax LF prot -7 and Bead autofluor 3927.
Screening CC(=O)c1c(C)[nH]c(C(=O)OCC(=O)NCc2ccc3c(c2)OCO3)c1C returned BoNT-F LC inh -1, BoNT A protease 0, CCHFV vOTU inh 2, Anthrax LF prot 0 and Bead autofluor 3930.
For Cc1ccc(COc2ccsc2-c2n[nH]c(=S)n2C)cc1 the results were BoNT-F LC inh 3, BoNT A protease 2, CCHFV vOTU inh 6, Anthrax LF prot -2, SARS 3CLpro inh -2 and Bead autofluor 22046*.
CN1C/C(=C/c2ccncc2)C(=O)/C(=C/c2ccncc2)C1 was read as BoNT-F LC inh -6, BoNT A protease -6, CCHFV vOTU inh 7, Anthrax LF prot -4, SARS 3CLpro inh -5 and Bead autofluor 3711.
O=C(Cn1nnc(-c2cccc(C(F)(F)F)c2)n1)N1CCOCC1 was read as BoNT-F LC inh 1, BoNT A protease 1, CCHFV vOTU inh -8, Anthrax LF prot -4, SARS 3CLpro inh -3 and Bead autofluor 22585*.
Screening Nc1nc(SCCO)[nH]c(=O)c1NC(=O)c1ccco1 returned BoNT-F LC inh -104, BoNT A protease -66, CCHFV vOTU inh 8, Anthrax LF prot -17 and Bead autofluor 19769*.
For CCN1CCN(c2oc(-c3ccc(OC)cc3)nc2C#N)CC1 the results were BoNT-F LC inh -2, BoNT A protease -2, CCHFV vOTU inh -19, Anthrax LF prot -4, SARS 3CLpro inh 1 and Bead autofluor 16578*.
`CC1CCN(S(=O)(=O)c2ccc3c(c2)CCN3C(=O)CCC(=O)O)CC1` gave BoNT-F LC inh 9, BoNT A protease 6, CCHFV vOTU inh -8, Anthrax LF prot -2, SARS 3CLpro inh 2 and Bead autofluor 21818*.
`O=C1NC(=O)C2(Cc3ccccc3N3CCCC32)C(=O)N1c1cccc(Cl)c1` (stereo not drawn) gave BoNT-F LC inh 1, BoNT A protease inconclusive, CCHFV vOTU inh 7, Anthrax LF prot 1, SARS 3CLpro inh 0 and Bead autofluor 20287*.
Screening O=C(NCCC(=O)N1CCN(S(=O)(=O)c2ccccc2F)CC1)Nc1ccccc1 returned BoNT-F LC inh -11, BoNT A protease -2, CCHFV vOTU inh -6, Anthrax LF prot -5 and Bead autofluor 8999.
Oc1c(C=C2N=c3ccccc3=N2)sc(=S)n1C1CCCCC1 was read as BoNT-F LC inh 22, BoNT A protease 70*, CCHFV vOTU inh 3, Anthrax LF prot 33*, SARS 3CLpro inh 9 and Bead autofluor 2417.
`O=C(NNC(=O)c1ccccc1O)c1ccc(Cl)c(S(=O)(=O)N2CCCCC2)c1` gave BoNT-F LC inh 7, BoNT A protease -1, CCHFV vOTU inh -6, Anthrax LF prot inconclusive and Bead autofluor inconclusive.
Screening O=C(CN1C(=O)COc2ccccc21)N1CCCc2ccccc21 returned BoNT-F LC inh -7, BoNT A protease -7, Anthrax LF prot 0, SARS 3CLpro inh 4 and Bead autofluor 22767*.
COc1ccc(CCn2c(Br)nc3c2c(=O)[nH]c(=O)n3C)cc1 was read as BoNT-F LC inh -3, BoNT A protease -3, CCHFV vOTU inh -5, Anthrax LF prot 3, SARS 3CLpro inh -1 and Bead autofluor 17013*.
For Cc1ncoc1C(=O)Nc1ccccc1C(N)=O the results were BoNT-F LC inh -2, BoNT A protease 0, CCHFV vOTU inh 0, Anthrax LF prot 0, SARS 3CLpro inh -5 and Bead autofluor 23428*.
`Cn1c(=O)c2c(nc(CN3CCN(Cc4ccccc4)CC3)n2Cc2ccc(F)cc2)n(C)c1=O` gave BoNT-F LC inh 5, BoNT A protease 0, CCHFV vOTU inh 12, Anthrax LF prot -1, SARS 3CLpro inh 2 and Bead autofluor 6409.
OCCNc1nc(-c2ccccc2)c2cc(Cl)ccc2n1 was read as BoNT-F LC inh 3, BoNT A protease 2, CCHFV vOTU inh -48, Anthrax LF prot 2, SARS 3CLpro inh 1 and Bead autofluor 3998.
`COC(=O)c1cc(NC(=O)c2ccccc2)c(=O)oc1/C=C/Nc1ccc(Oc2ccccc2)cc1` gave BoNT-F LC inh 54*, BoNT A protease 43*, CCHFV vOTU inh 8, Anthrax LF prot 17, SARS 3CLpro inh -5 and Bead autofluor 97551*.
